Screening data (PubChem)
The sample as a whole holds a higher share of hits than the screen did.
Vaccinia stage = Vaccinia orthopox stage-specific inhibition; AID 1053133; hit rate 0.01% among 89,000; Vaccinia-infected cells, mCherry/Venus stage reporter fluorescence; hits give low values; activity change (mCherry), % (no concentration beside the values); in the data active = activity change below about -37%, passing the limit was not always enough; tested in A549 cells
Each line names hits and unclear results; the compound was inactive in the other large screens.

CCCC(=O)Nc1ccc2c(c1)OC[C@@H](C)N(CC1CCCC1)C[C@@H](C)[C@@H](OC)CN(C)C2=O	none
Cc1ccccc1-c1cnc2c(c1)C(=O)N([C@@H](C)CO)C[C@H](C)[C@H](CN(C)Cc1cccnc1)O2	none
O=C(C1CCC1)N1CC[C@@H]2[C@H](CO)Nc3ccc(C4=CCCCC4)cc3[C@@H]21	none
CO[C@@H]1CN(C)C(=O)c2ccc(NC(=O)c3ccc(F)cc3)cc2OC[C@@H](C)N(C(=O)c2ccc(F)cc2)C[C@@H]1C	none
CCCNC(=O)NC[C@H]1CC[C@@H]2[C@@H](CN2S(=O)(=O)c2ccccc2[N+](=O)[O-])O1	none
CCNC(=O)c1cc2c(c(-c3cccc(-c4cccc(F)c4)c3)n1)[C@@H](CCO)N([S@](=O)C(C)(C)C)C2	none
O=C1O[C@@H](c2ccccc2)[C@@H](c2ccccc2)N2[C@@H](c3ccc(OCCO)cc3)[C@]3(C(=O)Nc4ccccc43)[C@@H](C(=O)Nc3nc4ccccc4s3)[C@H]12	none
CO[C@@H]1CN(C)C(=O)c2cc(NC(C)=O)ccc2OC[C@@H](C)N(C(=O)c2ccccn2)C[C@@H]1C	none
COCC(=O)N(C)C[C@@H]1Oc2cc(-c3ccccc3)ccc2S(=O)(=O)N([C@H](C)CO)C[C@H]1C	none
C[C@@H](NC(=O)[C@H]1[C@H](CO)[C@H]2Cn3c(ccc(-c4cccc(F)c4)c3=O)[C@H]2N1C)c1ccccc1	none
CC1=C([C@H](O)CCc2ccccc2)[C@H](CO)n2c(=O)n(-c3ccccc3)c(=O)n2C1	none
CO[C@@H]1CN(C)C(=O)c2ccc(NC(=O)Nc3ccccc3Cl)cc2OC[C@@H](C)N(Cc2ccccc2C(=O)O)C[C@H]1C	none
CCCC(=O)N1CCC2(CC1)CN(C(=O)CC)[C@H](CO)c1c2c2ccc(OC)cc2n1C	none
COc1ccc2c3c([nH]c2c1)[C@@H](CO)N(C(=O)Nc1cccc(F)c1)CC31CN(CC2CCOCC2)C1	none
CCC(=O)N(C)C[C@H]1Oc2cc(C#CCC(C)C)ccc2S(=O)(=O)N([C@@H](C)CO)C[C@H]1C	none
COC(=O)C[C@H]1CC[C@@H](NC(=O)Nc2ccc(C(F)(F)F)cc2)[C@H](CO)O1	none
COc1cccc(C#Cc2ccc([C@H]3[C@@H](CO)N4C(=O)CN(C(=O)c5ccncc5)C[C@@H]34)cc2)c1	none
CC(=O)N(C)C[C@H]1Oc2cc(-c3cccc(F)c3)ccc2S(=O)(=O)N([C@@H](C)CO)C[C@@H]1C	none
COc1ccc(NC(=O)Nc2ccc3c(c2)C(=O)N([C@@H](C)CO)C[C@H](C)[C@@H](CN(C)Cc2ccccc2)O3)cc1	none
C[C@H]1CN([C@@H](C)CO)C(=O)c2cccc(NS(=O)(=O)c3ccc(Cl)cc3)c2O[C@@H]1CN(C)Cc1ccncc1	none
C[C@H](O)C#Cc1ccc2c(c1)O[C@H](CN(C)Cc1ccccc1)[C@@H](C)CN([C@@H](C)CO)S2(=O)=O	none
O=C(C[C@H]1CC[C@@H]2[C@H](COC[C@H](O)CN2S(=O)(=O)c2cccc(F)c2)O1)Nc1ccccc1	none
COCCOC(=O)N1C(=O)[C@@]2(c3cc(C#CC4(O)CCCCCC4)ccc31)[C@H](c1ccc(OCCO)cc1)N1[C@H](c3ccccc3)[C@H](c3ccccc3)OC(=O)[C@H]1[C@@H]2C(=O)N1CCN(c2ncccn2)CC1	none
COc1ccc(NC(=O)Nc2ccc3c(c2)C(=O)N([C@@H](C)CO)C[C@@H](C)[C@H](CN(C)C(=O)CCCN(C)C)OCCCC[C@@H](C)O3)cc1	none
COCC(=O)N1CC2(C1)[C@H](c1ccc(-c3cccc(C)c3)cc1)[C@H](CO)N2C(=O)C1CC1	none
Cc1ccccc1S(=O)(=O)NCC[C@H]1CC[C@@H](NC(=O)Nc2cccc(Cl)c2)[C@H](CO)O1	none
O=C(C[C@@H]1C=C[C@@H](NS(=O)(=O)c2ccccc2)[C@H](CO)O1)NCc1ccncn1	none
O=C(C1CC1)N1CC2(C1)[C@@H](c1ccccc1)[C@@H](CO)N2CC1CCCC1	none
COc1ccc(S(=O)(=O)Nc2ccc3c(c2)C(=O)N([C@H](C)CO)C[C@H](C)[C@@H](CN(C)C(=O)CCC(F)(F)F)OCCCC[C@H](C)O3)cc1	none
COCC(=O)N1C[C@H](C)[C@H](OC)CN(C)C(=O)c2ccc(NC(=O)Nc3ccccc3)cc2OC[C@H]1C	none
COCCNC(=O)C[C@H]1C=C[C@H](NC(=O)NC2CCCC2)[C@H](CO)O1	none
COc1ccc2c3c([nH]c2c1)[C@H](CO)N(C(=O)c1ccc(F)cc1)CC31CN(Cc2cccnc2)C1	none
CO[C@H]1CN(C)C(=O)c2cc(NC(=O)c3cnccn3)ccc2OC[C@H](C)N(CC2CC2)C[C@H]1C	none
O=C(Nc1ccc2c(c1)OCO2)N[C@@H]1CC[C@H](CCNC(=O)C2CCOCC2)O[C@H]1CO	none
O=C(NC[C@H]1CC[C@@H]2[C@@H](CN2S(=O)(=O)c2ccccc2[N+](=O)[O-])O1)c1cccnc1	none
CCCc1cn([C@H]2C[C@@H]3O[C@H](CO)CC[C@@H]3O[C@@H]2CCc2ccc(-c3ccccc3C#N)cc2)nn1	none
COc1ccccc1CN1CC[C@@H]2[C@@H](CO)Nc3ccc(-c4ccc(C(=O)N(C)C)cc4)cc3[C@@H]21	Vaccinia stage -39
COc1ccc2c3c([nH]c2c1)[C@@H](CO)N(C(=O)Nc1c(C)noc1C)CC31CN(CC2CC2)C1	none
CN(C)C(=O)c1ccc(-c2ccc3c(c2)[C@H]2[C@H](CCN2C(=O)c2ccccc2)[C@H](CO)N3)cc1	none
Cc1ccc(S(=O)(=O)N[C@H]2CC[C@H](CCn3cc(-c4cccnc4)nn3)O[C@@H]2CO)cc1	none
Cc1ccc(S(=O)(=O)NCC[C@@H]2CC[C@H](NC(=O)Nc3ccccc3F)[C@H](CO)O2)cc1	none
O=C(Cc1cccnc1)N1CC(=O)N2[C@@H](CO)[C@H](c3ccc(C#CC4CCCC4)cc3)[C@@H]2C1	none
O=C(Nc1ccc(C(F)(F)F)cc1)Nc1ccc2c(c1)[C@H]1C[C@@H](CC(=O)N3CCc4ccccc4C3)O[C@H](CO)[C@H]1O2	none
CCCN(C)C[C@H]1OCCCC[C@H](C)Oc2ccc(NS(=O)(=O)c3ccc(F)cc3)cc2C(=O)N([C@@H](C)CO)C[C@@H]1C	none
CC(C)NC(=O)N(C)C[C@@H]1Oc2cc(C#C[C@H](C)O)ccc2S(=O)(=O)N([C@@H](C)CO)C[C@@H]1C	none
CO[C@@H]1CN(C)C(=O)c2ccc(NC(=O)c3ccc(F)cc3)cc2OC[C@H](C)N(C(=O)c2ccc(F)cc2)C[C@H]1C	none
CN1CCN(C(=O)c2cc3c(c(-c4cccc(C#CCC5CCCC5)c4)n2)[C@@H](CCO)N(S(=O)C(C)(C)C)C3)CC1 (some centres not stated)	Vaccinia stage -65
C[C@@H]1CCCCO[C@@H](CN(C)C(=O)NC2CCCCC2)[C@H](C)CN([C@H](C)CO)C(=O)c2cc(NC(=O)NC3CCCCC3)ccc2O1	none
C[C@@H]1CN([C@@H](C)CO)C(=O)Cc2cc(NS(C)(=O)=O)ccc2O[C@H]1CN(C)Cc1ccncc1	none
C[C@H](CO)N1C[C@H](C)[C@H](CN(C)C)Oc2c(NC(=O)Nc3cccc4ccccc34)cccc2C1=O	none
C[C@@H]1CN([C@H](C)CO)C(=O)c2cccc(NC(=O)c3ccc(-c4nccs4)cc3)c2O[C@@H]1CN(C)CC1CC1	none
CCC(=O)N1[C@H](CO)[C@@H](c2ccccc2)C12CN(Cc1nccs1)C2	none
CCC(=O)N1CC2(C1)[C@H](c1ccccc1)[C@H](CO)N2Cc1cccc(Cl)c1	none
CCC(=O)N[C@@H]1C=C[C@@H](CC(=O)NCC2CC2)O[C@@H]1CO	none
COc1ccc2c3c([nH]c2c1)[C@H](CO)N(C(=O)c1ccc(F)cc1)CC31CN(C(=O)CC2CC2)C1	none
CC(=O)N1CC2(C1)[C@H](c1ccccc1)[C@H](CO)N2S(=O)(=O)c1ccccc1	none
